# Source: PubChem BioAssay (NCI)
# The panel holds about 79,000 compounds, 15% with a hit somewhere; the sample as a whole holds those more often. Values without a mark were called inactive. The source made the active and inactive calls. Cut-off read from the data, not from the text of the source: active = growth inhibition above about 70%; inactive = the rest.
# Legend:
# [1] = NCI Yeast Anticancer Drug Screen. Data for the rad52 strain (AID 147);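 note: 0% = growth of vehicle-treated control cultures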; conditions: S. cerevisiae rad52 mutant growth inhibition, hits give high values
# In short: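 The repair-mutant yeast strain was incubated with compounds, then growth was read and inhibition derived relative to vehicle.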
# [2] = NCI Yeast Anticancer Drug Screen. Data for the wt1 strain (AID 149);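 note: 0% = growth of vehicle-treated wt1 cultures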; conditions: S. cerevisiae wt1 strain (SPY 50644) growth inhibition, hits give high values
# In short: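 Readout: yeast growth inhibition, normalised to vehicle controls, in the wt1 strain exposed to test compounds.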
# [3] = NCI Yeast Anticancer Drug Screen. Data for the rad50EPP+ strain (AID 151);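 note: 0% = growth of vehicle-treated control cultures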; conditions: S. cerevisiae rad50 mutant strain, hits give high values
# In short: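 Vehicle-normalised growth inhibition; rad50EPP+ yeast strain, altered in DNA damage repair, compound-treated.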
# [4] = NCI Yeast Anticancer Drug Screen. Data for the mgt1 strain (AID 153); conditions: S. cerevisiae mgt1 mutant growth inhibition, hits give high values
# In short: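 Vehicle-normalized growth inhibition is determined in mgt1 yeast, a strain selected for a defined alteration in DNA repair or cell cycle control.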
# [5] = NCI Yeast Anticancer Drug Screen. Data for the rad50 strain (AID 155);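 note: 0% = growth of vehicle-only cultures of the same strain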; conditions: S. cerevisiae rad50 strain growth inhibition, hits give high values
# In short: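 Compounds were tested on a yeast strain with an engineered DNA damage repair alteration; the reported value is growth inhibition normalised to vehicle treatment.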
# [6] = NCI Yeast Anticancer Drug Screen. Data for the mec2-1 strain (AID 157); conditions: S. cerevisiae mec2-1 strain, hits give high values
# In short: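 Mutant yeast (mec2-1) grown with compound; growth inhibition relative to vehicle control reported.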
# [7] = NCI Yeast Anticancer Drug Screen. Data for the rad14 strain (AID 159);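 note: 0% = growth of vehicle-treated control cultures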; conditions: S. cerevisiae rad14 strain growth inhibition, hits give high values
# In short: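 Compound-treated yeast with a defined DNA-repair lesion; growth inhibition normalised to vehicle-treated cultures.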
# [8] = NCI Yeast Anticancer Drug Screen. Data for the sgs1 mgt1 strain (AID 161);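 note: 0% = growth of cultures given vehicle only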; conditions: S. cerevisiae sgs1 mgt1 strain, hits give high values
# In short: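 This yeast growth screen uses a strain with defined DNA-repair lesions; compound-treated growth is compared with vehicle-treated growth.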
# [9] = NCI Yeast Anticancer Drug Screen. Data for the CLN2oe strain (AID 163);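 note: 0% = growth of vehicle-only control cultures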; conditions: S. cerevisiae CLN2oe strain, hits give high values
# In short: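 Compounds are applied to yeast harbouring a defined cell-cycle control change; reduced growth compared with vehicle-treated controls gives the value.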
# [10] = NCI Yeast Anticancer Drug Screen. Data for the cln2 rad14 strain (AID 165);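 note: 0% = growth equal to vehicle treated cultures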; conditions: S. cerevisiae cln2 rad14 strain, hits give high values
# In short: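 Readout is yeast growth inhibition versus vehicle-treated controls, using a strain with cln2 and rad14 alterations exposed to compound.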
# [11] = NCI Yeast Anticancer Drug Screen. Data for the bub3 strain (AID 167); conditions: S. cerevisiae bub3 mutant strain, hits give high values
# In short: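 Growth of a checkpoint-deficient yeast mutant is measured after compound exposure. Values represent inhibition relative to vehicle.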
# [12] = NCI Yeast Anticancer Drug Screen. Data for the wt2 strain (AID 169);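 note: 0% = growth of vehicle-treated yeast cultures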; conditions: S. cerevisiae wt2 strain growth inhibition, hits give high values
# In short: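 Against vehicle-treated controls, the growth of yeast exposed to each compound was compared, and the inhibition was recorded.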
# [13] = NCI Yeast Anticancer Drug Screen. Data for the mlh1 strain (AID 171);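 note: 0% = growth of vehicle-treated control cultures of the same strain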; conditions: S. cerevisiae mlh1 strain growth inhibition, hits give high values
# In short: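 Measured: yeast growth. Reference: vehicle-treated controls. Organism: strain with a defined alteration affecting DNA damage repair or cell cycle control, treated with compound.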
# [14] = NCI Yeast Anticancer Drug Screen. Data for the sgs1 strain (AID 173);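 note: 0% = growth of vehicle-only control cultures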; conditions: S. cerevisiae sgs1 mutant, hits give high values
# In short: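 Each compound was added to cultures of the altered yeast strain. Growth was recorded, and inhibition was derived by comparison with vehicle controls.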
# [15] = NCI Yeast Anticancer Drug Screen. Data for the rad18 strain (AID 177); conditions: S. cerevisiae rad18 mutant growth inhibition, hits give high values
# In short: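 Vehicle-treated cultures served as the baseline for scoring compound-induced growth inhibition in DNA-repair-mutant yeast.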
# [16] = at 5.0 µM (retest, dose inferred, filed as 0.5)
# [17] = at 50.0 µM (retest, dose inferred, filed as 5.0)
smiles,measurement,setting,value
CC(=O)OCCOCNC(=S)N/N=C(\C)c1cnccn1,growth inhibition,[1]; at 1.2 µM,-27%
same,growth inhibition,[1]; at 3.7 µM,-41%
same,growth inhibition,[1]; at 11.0 µM,-19%
same,growth inhibition,[1]; at 33.0 µM,20%
same,growth inhibition,[1]; at 100.0 µM,77% (active)
same,growth inhibition,[2]; at 1.2 µM,-14%
same,growth inhibition,[2]; at 3.7 µM,-11%
same,growth inhibition,[2]; at 11.0 µM,5%
same,growth inhibition,[2]; at 33.0 µM,28%
same,growth inhibition,[2]; at 100.0 µM,69%
same,growth inhibition,[3]; at 1.2 µM,9%
same,growth inhibition,[3]; at 3.7 µM,9%
same,growth inhibition,[3]; at 11.0 µM,-9%
same,growth inhibition,[3]; at 33.0 µM,0%
same,growth inhibition,[3]; at 100.0 µM,-4%
same,growth inhibition,[4]; at 1.2 µM,8%
same,growth inhibition,[4]; at 3.7 µM,9%
same,growth inhibition,[4]; at 11.0 µM,29%
same,growth inhibition,[4]; at 33.0 µM,53%
same,growth inhibition,[4]; at 100.0 µM,82% (active)
same,growth inhibition,[5]; at 1.2 µM,13%
same,growth inhibition,[5]; at 3.7 µM,-1%
same,growth inhibition,[5]; [16],-25%
same,growth inhibition,[5]; at 11.0 µM,15%
same,growth inhibition,[5]; at 33.0 µM,46%
same,growth inhibition,[5]; [17],45%
same,growth inhibition,[5]; at 50.0 µM,73.4% (active)
same,growth inhibition,[5]; at 100.0 µM,85% (active)
same,growth inhibition,[6]; at 1.2 µM,-17%
same,growth inhibition,[6]; at 3.7 µM,-17%
same,growth inhibition,[6]; [16],-59%
same,growth inhibition,[6]; at 11.0 µM,-2%
same,growth inhibition,[6]; at 33.0 µM,27%
same,growth inhibition,[6]; [17],44%
same,growth inhibition,[6]; at 50.0 µM,59.7%
same,growth inhibition,[6]; at 100.0 µM,75% (active)
same,growth inhibition,[7]; at 1.2 µM,-8%
same,growth inhibition,[7]; at 3.7 µM,-12%
same,growth inhibition,[7]; at 11.0 µM,5%
same,growth inhibition,[7]; at 33.0 µM,46%
same,growth inhibition,[7]; at 100.0 µM,84% (active)
same,growth inhibition,[8]; [16],-15%
same,growth inhibition,[8]; [17],43%
same,growth inhibition,[8]; at 50.0 µM,72.7% (active)
same,growth inhibition,[9]; at 1.2 µM,8%
same,growth inhibition,[9]; at 3.7 µM,2%
same,growth inhibition,[9]; at 11.0 µM,12%
same,growth inhibition,[9]; at 33.0 µM,21%
same,growth inhibition,[9]; at 100.0 µM,82% (active)
same,growth inhibition,[10]; [16],-9%
same,growth inhibition,[10]; [17],45%
same,growth inhibition,[10]; at 50.0 µM,60.8%
same,growth inhibition,[11]; at 1.2 µM,-18%
same,growth inhibition,[11]; at 3.7 µM,17%
same,growth inhibition,[11]; [16],-5%
same,growth inhibition,[11]; at 11.0 µM,24%
same,growth inhibition,[11]; at 33.0 µM,51%
same,growth inhibition,[11]; [17],67%
same,growth inhibition,[11]; at 50.0 µM,75.3% (active)
same,growth inhibition,[11]; at 100.0 µM,84% (active)
same,growth inhibition,[12]; at 1.2 µM,-23%
same,growth inhibition,[12]; at 3.7 µM,-24%
same,growth inhibition,[12]; at 11.0 µM,6%
same,growth inhibition,[12]; at 33.0 µM,25%
same,growth inhibition,[12]; at 100.0 µM,74% (active)
same,growth inhibition,[13]; at 1.2 µM,-1%
same,growth inhibition,[13]; at 3.7 µM,-4%
same,growth inhibition,[13]; at 11.0 µM,15%
same,growth inhibition,[13]; at 33.0 µM,49%
same,growth inhibition,[13]; at 100.0 µM,80% (active)
same,growth inhibition,[14]; at 1.2 µM,-23%
same,growth inhibition,[14]; at 3.7 µM,-15%
same,growth inhibition,[14]; at 11.0 µM,0%
same,growth inhibition,[14]; at 33.0 µM,41%
same,growth inhibition,[14]; at 100.0 µM,80% (active)
same,growth inhibition,[15]; at 1.2 µM,7%
same,growth inhibition,[15]; at 3.7 µM,-5%
same,growth inhibition,[15]; at 11.0 µM,13%
same,growth inhibition,[15]; at 33.0 µM,32%
same,growth inhibition,[15]; at 100.0 µM,82% (active)
[N-]=[N+]=NC1=C(c2ccccn2)C(=O)c2cccc3cccc1c23,growth inhibition,[1]; at 1.2 µM,2%
same,growth inhibition,[1]; at 3.7 µM,4%
same,growth inhibition,[1]; at 11.0 µM,24%
same,growth inhibition,[1]; at 33.0 µM,50%
same,growth inhibition,[1]; at 100.0 µM,75% (active)
same,growth inhibition,[2]; at 1.2 µM,2%
same,growth inhibition,[2]; at 3.7 µM,4%
same,growth inhibition,[2]; at 11.0 µM,5%
same,growth inhibition,[2]; at 33.0 µM,14%
same,growth inhibition,[2]; at 100.0 µM,34%
same,growth inhibition,[3]; at 1.2 µM,9%
same,growth inhibition,[3]; at 3.7 µM,16%
same,growth inhibition,[3]; at 11.0 µM,31%
same,growth inhibition,[3]; at 33.0 µM,74% (active)
same,growth inhibition,[3]; at 100.0 µM,93% (active)
same,growth inhibition,[4]; at 1.2 µM,-3%
same,growth inhibition,[4]; at 3.7 µM,-1%
same,growth inhibition,[4]; at 11.0 µM,19%
same,growth inhibition,[4]; at 33.0 µM,10%
same,growth inhibition,[4]; at 100.0 µM,41%
same,growth inhibition,[5]; at 1.2 µM,2%
same,growth inhibition,[5]; at 3.7 µM,3%
same,growth inhibition,[5]; [16],7%
same,growth inhibition,[5]; at 11.0 µM,5%
same,growth inhibition,[5]; at 33.0 µM,53%
same,growth inhibition,[5]; [17],71% (active)
same,growth inhibition,[5]; at 50.0 µM,67.2%
same,growth inhibition,[5]; at 100.0 µM,71% (active)
same,growth inhibition,[6]; at 1.2 µM,5%
same,growth inhibition,[6]; at 3.7 µM,7%
same,growth inhibition,[6]; [16],-5%
same,growth inhibition,[6]; at 11.0 µM,14%
same,growth inhibition,[6]; at 33.0 µM,37%
same,growth inhibition,[6]; [17],40%
same,growth inhibition,[6]; at 50.0 µM,63.8%
same,growth inhibition,[6]; at 100.0 µM,61%
same,growth inhibition,[7]; at 1.2 µM,2%
same,growth inhibition,[7]; at 3.7 µM,5%
same,growth inhibition,[7]; at 11.0 µM,11%
same,growth inhibition,[7]; at 33.0 µM,26%
same,growth inhibition,[7]; at 100.0 µM,63%
same,growth inhibition,[8]; [16],-7%
same,growth inhibition,[8]; [17],28%
same,growth inhibition,[8]; at 50.0 µM,71.4% (active)
same,growth inhibition,[9]; at 1.2 µM,-3%
same,growth inhibition,[9]; at 3.7 µM,1%
same,growth inhibition,[9]; at 11.0 µM,5%
same,growth inhibition,[9]; at 33.0 µM,35%
same,growth inhibition,[9]; at 100.0 µM,74% (active)
same,growth inhibition,[10]; [16],38%
same,growth inhibition,[10]; [17],31%
same,growth inhibition,[10]; at 50.0 µM,67%
same,growth inhibition,[11]; at 1.2 µM,-1%
same,growth inhibition,[11]; at 3.7 µM,4%
same,growth inhibition,[11]; [16],-11%
same,growth inhibition,[11]; at 11.0 µM,18%
same,growth inhibition,[11]; at 33.0 µM,24%
same,growth inhibition,[11]; [17],59%
same,growth inhibition,[11]; at 50.0 µM,69.6%
same,growth inhibition,[11]; at 100.0 µM,61%
